High-throughput results as filed in PubChem BioAssay.
In the library only some 11% were active in any assay of this set; here they are far more common.
HPGD block = HPGD (human) dehydrogenase inhibition; P15428; purified HPGD, NADH fluorescence kinetic, PGE2 substrate; Potency, µM, for the others: at the highest dose activity change, negative = inhibition, actives largely listed as inhibitors; actives 4.3% (n = 150,000); active = well fitted inhibition curve with a large enough effect, not every such curve was filed as active; inconclusive = small, poorly fitted or top-dose-only effect, or another doubt; inactive = no such curve, though single readings can be large or run the other way; note: potency is the fitted concentration of half-maximal effect; % is set by controls: 0 for no effect and ±100 for the full control effect
Target sequence (P15428 whole entry, looked up): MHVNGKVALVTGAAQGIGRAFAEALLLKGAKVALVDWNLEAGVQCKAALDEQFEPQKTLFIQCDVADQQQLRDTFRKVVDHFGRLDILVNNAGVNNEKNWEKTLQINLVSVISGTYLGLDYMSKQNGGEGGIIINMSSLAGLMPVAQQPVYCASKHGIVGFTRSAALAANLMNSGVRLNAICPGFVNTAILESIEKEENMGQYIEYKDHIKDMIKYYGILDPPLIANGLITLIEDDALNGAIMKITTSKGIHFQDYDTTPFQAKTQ
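NADH formation kinetics: reaction with 30 uM PGE2 and 1 mM NAD+ (final), 20 nM enzyme, Tris-HCl pH 8 with Tween 20, after 15 min compound preincubation at room temperature. Fluorescence change, last versus first of five reads.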
HTT aggregate = reduces HttQ103-GFP aggregates in PC12 cells; Potency, µM (top dose mostly 46.1 µM), for the others: top-dose activity change, negative = inhibition, most hits filed as inhibitors; actives 1.1% (n = 220,000); PC12 HttQ103-GFP aggregates, Acumen cytometry, 40 h; note: potency is the fitted concentration of half-maximal effect; % is set by controls: 0 for no effect and ±100 for the full control effect; nearly all actives have a fitted effect of over 60% in size
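Using laser scanning cytometry, GFP-positive aggregates were counted after lysis of PC12 cells induced with 100 nM tebufenozide to express HTT exon 1 Q103–GFP. Compounds were tested in titration.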
GoLoco inh red = RGS12 GoLoco-Gai1 interaction inhibition; P63096; Gai1:RGS12 GoLoco peptide FP, rhodamine, 10 min; Potency, µM (titrated, usually from 61.6 µM), inactives show at the highest dose activity, negative = inhibition, most hits filed as inhibitors; actives 0.44% (n = 230,000); AID 880; active = well fitted inhibition curve with a large enough effect, not every such curve was filed as active; inactive = no such curve, though single readings can be large or run the other way; note: potency is the fitted concentration of half-maximal effect; % is set by controls: 0 for no effect and ±100 for the full control effect; nearly all actives have a fitted effect of over 30% in size
PNC inhibitor = inhibitors of perinucleolar compartment assembly; actives 3.1% (n = 140,000); AID 2417; activity change (PNC), negative = inhibition, % at 10 µM; PC3M PTB-GFP, PNC prevalence imaging, 16 h; active compounds read low;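 active = readout at or below -70, meaning at least 70% loss of cells showing the perinucleolar compartment, a nuclear body marking cancer cells; inconclusive = readout between -30 and a set limit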;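 note: plate controls were DMSO wells for no effect and camptothecin positive control wells for full effect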
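Compounds are pinned in duplicate onto adhered PC3M cells stably expressing GFP-tagged PTB and incubated 16 h at 37 C. Cells are then fixed, nuclei stained with Hoechst, and PNC-positive cells counted.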
HTT cytoprotect = cytoprotection in Huntington HTT-Q103 PC12 cell model. actives 0.14% (n = 230,000). Potency, µM (titrated, usually from 56.4 µM), for the others: cytoprotection (ATP increase), actives largely listed as activators. PC12 HTT-Q103 induced, cytoprotection, ATP luminescence, 40 h; note: potency is the fitted concentration of half-maximal effect; % of control where 0% means no effect; nearly all actives have a fitted effect of over 45% in size
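Quantitative HTS on tebufenozide-induced (100 nM) PC12 cells expressing HTTQ103 exon 1–GFP; compounds tested as a concentration series; survival measured via cellular ATP.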
ALDH1A1 block = blocks purified human ALDH1A1 activity. Potency, µM (titrated, usually from 75.3 µM), for inactives: at the top dose activity, negative = inhibition, actives largely listed as inhibitors. P00352. AID 1030. actives 7.3% (n = 220,000). Purified ALDH1A1, NADH fluorescence, propionaldehyde substrate; active = well fitted inhibition curve with a large enough effect, not every such curve was filed as active; inconclusive = small, poorly fitted or top-dose-only effect, or another doubt; inactive = no such curve, though single readings can be large or run the other way;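 note: potency is the fitted concentration of half-maximal effect; plate controls were no enzyme wells and a reference inhibitor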
Target sequence (P00352 whole entry, looked up): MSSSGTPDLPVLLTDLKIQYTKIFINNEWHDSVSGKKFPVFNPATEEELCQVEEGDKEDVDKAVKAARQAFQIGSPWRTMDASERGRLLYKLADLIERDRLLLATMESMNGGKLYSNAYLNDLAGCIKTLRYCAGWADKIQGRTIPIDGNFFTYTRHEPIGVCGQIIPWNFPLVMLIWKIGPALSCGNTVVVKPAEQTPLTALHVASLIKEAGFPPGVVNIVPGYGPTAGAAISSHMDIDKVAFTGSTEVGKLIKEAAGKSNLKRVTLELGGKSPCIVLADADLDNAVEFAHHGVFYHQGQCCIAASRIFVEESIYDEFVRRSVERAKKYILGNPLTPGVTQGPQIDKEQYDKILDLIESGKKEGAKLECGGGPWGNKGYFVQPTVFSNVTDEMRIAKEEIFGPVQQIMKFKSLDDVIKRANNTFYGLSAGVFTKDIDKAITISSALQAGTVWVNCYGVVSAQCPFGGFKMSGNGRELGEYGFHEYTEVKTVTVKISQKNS
Numbers without * were called inactive; u = inconclusive; x = not tested or not shown; ! = not active in a repeat; [ ] = remark or other dose. Unless noted, calls come from the whole dose curve; as a rule, active = well fitted curve in the direction sought with a large enough effect; inconclusive = small, poorly fitted or top-dose-only effect, or another doubt; inactive = no such curve, though single readings can be large; an effect the other way counts as inactive or inconclusive.

SMILES	HPGD block	HTT aggregate	GoLoco inh red	PNC inhibitor	HTT cytoprotect	ALDH1A1 block
CCOC(=O)C(O)(c1ccc(N(CC)C(=O)OC)cc1)C(F)(F)F (centres undefined)	-13.4%	1.58µM*	-7.9%	u	-2.5%[0.074 µM]	3.5%
S=c1[nH]c2ccccc2[nH]1	-4.9%	20.9%	14.7%	x	-17.6%	u
COc1cc(C(C#N)N2CCOCC2)ccc1O (centres undefined)	x	2.1%	x	-5.1	1.0%[10 µM]	14.1µM*
CCC(=NCc1ccc2c(c1)OCO2)c1c(O)n(C)c(=O)n(C)c1=O	x	20µM*	x	u	-24.9%[0.074 µM]	-0.7%
O=C(O)[C@H](Cc1cnc[nH]1)N1C(=O)c2ccccc2C1=O	-1.3%	x	4.4%[14.2 µM]	x	-1.1%[10 µM]	-7.2%[13.5 µM]
COc1cc(-c2ccc(=O)[nH]n2)ccc1OC(F)F	20µM*!	6.2%	8.7%	x	u	-7.9%
CC1CCN(CC(=O)c2ccccc2Cl)CC1	-6.5%	-0.2%	6.7%	u	-0.5%[10 µM]	u
Clc1cncc(N2CCNCC2)n1	u	x	-3.1%	x	0.159µM*!	22.4%
S=c1[nH]c2cc(Br)cnc2[nH]1	x	8.1%[9.22 µM]	-6.4%	x	-0.2%[10 µM]	3.16µM*
CN1CCN(Cc2cc(C(C)(C)C)c(O)c(C(C)(C)C)c2)CC1	5.9%	21.7%	-2.0%	12.9	8.4%[10 µM]	22.4µM*
C[N+](C)(C)CCOC(=O)C(O)(c1ccccc1)c1ccccc1	x	15.5%	x	x	0.9%	x
CN1C[C@@H](C(=O)N[C@@]2(C)O[C@]3(O)C4CCCN4C(=O)[C@@H](Cc4ccccc4)N3C2=O)C=C2c3cccc4[nH]cc(c34)C[C@@H]21 (some centres undefined)	-30.0%	x	-27.4%	x	-0.5%[1.9 µM]	u
CSCC[C@@H](N)P(C)(=O)O	-1.7%	x	-7.6%[14.2 µM]	x	4.1%[10 µM]	4.9%[13.5 µM]
C=CCn1c(O)c(C(C)=Nc2ccc(N(CC)CC)cc2)c(=O)[nH]c1=O	-24.1%	15.1%	-12.5%	-3.0	-10.8%[10 µM]	u
Cn1ccnc1P(=S)(c1nccn1C)N1CCOCC1	25.1µM*	6.7%	-7.2%	10.5	3.1%	28.2µM*
CC(=O)OC1CCC2(C)C3=C(CCC2C1(C)C)[C@]1(C)CCC(C(C)CCC=C(C)C)[C@]1(C)CC3 (some centres undefined)	-5.8%	x	-3.8%	x	-35.3%	u
CCCCC/C=C\C[C@@H](/C=C/C=C\C/C=C\CCCC(=O)O)OO	-5.1%	x	-12.5%	x	-9.9%	3.3%
CC(N)C(O)c1ccc(O)c(O)c1 (centres undefined)	2.7%	x	8.7%	x	u	0.9%
CC(=O)OCC(=O)C1CCC2C3CC=C4CC(O)CC[C@@]4(C)C3CC[C@]12C (some centres undefined)	-11.7%	x	2.8%	x	x	u
N#CC(Cl)Cl	-10.2%	x	-5.4%	x	-57.0%	17.8µM*
O=C/C=C/c1ccccc1	-8.9%	23.1%	-71.0%	x	10.1%	12.6µM*!
CCC(=O)c1ccc(OC)c(OC)c1	x	-0.1%	3.7%	x	-23.9%	12.1%
c1cc(CCN2CCCC2)ccn1	x	-9.1%[9.22 µM]	7.08µM*	x	-1.5%[10 µM]	-2.6%
CCCc1nc2ccc(Br)cc2c(=O)n1-c1ccc([N+](=O)[O-])c(C(F)(F)F)c1	x	u	x	-96.4*	19.3%[10 µM]	-6.7%
Cc1ccc(OP(=O)(Oc2ccc(C)cc2)N2C=Cc3ccccc3[C@H]2C#N)cc1	-6.0%	x	4.4%[14.2 µM]	x	-11.0%[10 µM]	-10.8%[13.5 µM]
SMILES	HPGD block	HTT aggregate	GoLoco inh red	PNC inhibitor	HTT cytoprotect	ALDH1A1 block
Oc1ccccc1O	17.8µM*	x	-52.9%	x	-89.3%	14.1µM*
CC(C)n1c(=O)c(C=Nc2ccc(F)cc2)c(O)n(Cc2ccco2)c1=O	-29.6%	19.3%	13.3%	u	25.4%[10 µM]	11.2µM*
COc1ccc(C2SCC(=O)Nc3c2c(C)nn3-c2ccccc2)cc1 (centres undefined)	12.6µM*	-13.2%	2.6%	53.5	-21.0%	-3.8%
CC1(C)CCC(C)(C)c2c1ccc(O)c2Cc1c(O)ccc2c1C(C)(C)CCC2(C)C	-10.2%	x	1.2%[14.2 µM]	x	6.1%[10 µM]	-7.6%[13.5 µM]
O=C1NC(=S)NC(=O)C1=Cc1cccn1-c1ccc(O)cc1	x	u	12.6%	x	-60.9%	20µM*
C=CCN1C(=O)NC(=O)/C(=C/c2cnc(SC)nc2)C1=O	-4.1%	4.8%	-2.2%	-10.8	8.2%	1.3%
S=C1NCCN1	-11.4%	-6.3%	5.2%	-84.5*	-21.0%	6.2%
CC(C)[N+](C)(CCC(C(N)=O)(c1ccccc1)c1ccccc1)C(C)C	-3.0%	3.8%[20.6 µM]	5.01µM*!	x	5.0%	1.9%
CN1C(=O)N(C)C(=O)C(CCc2ccncc2)(CCc2ccncc2)C1=O	x	-6.9%[9.22 µM]	17.1%	x	11.7%[10 µM]	u
C=C/C(=C/C(=O)C[C@H](C)C[C@@H](C)CC[C@H](O)[C@H](C)C(=O)C[C@@H](O)[C@H](C)[C@@H](C)OC(=O)C[C@@H](O)C1=C(C)C(=O)OC1=O)CC	2.82µM*	x	14.8%[14.2 µM]	x	-19.6%[10 µM]	u
COc1ccc2c(c1)CC[C@@H]1[C@@H]2CC[C@]2(C)[C@@H](NCCCCCCN3C(=O)C=CC3=O)CC[C@@H]12	x	x	6.8%	x	x	7.8%
Nc1nc(=S)c2ncn(C3OC(CO)C(O)C3O)c2[nH]1 (centres undefined)	x	-7.8%[9.22 µM]	-2.3%	x	3.4%[10 µM]	7.94µM*
CC(C)C#N	-13.7%	x	8.3%	x	-4.1%	15.8%
CCCCOc1nc2ccccc2c(=O)n1-c1ccccc1	-13.0%	1.1%	-8.3%	u	5.7%[10 µM]	14.1µM*
Cc1onc(-c2ccccc2)c1C(=O)N[C@@H]1C(=O)N2[C@@H]1SC(C)(C)[C@@H]2C(=O)O	0.3%	-4.9%	4.6%	29.5	x	u
O=C(CN1CCOCC1)c1cccc2ccccc12	-8.8%	-2.6%	-19.0%	27.0	-23.0%	12.6µM*
COc1ccc(C=C2C(=O)N(C)C(=O)N(C)C2=O)cc1CSc1ccccn1	25.1µM*	-0.9%	63.1%	-12.6	-0.9%	3.16µM*
O=C1NC(=O)N(Cc2ccco2)C(=O)/C1=C\c1cccn1CCOc1ccc(Cl)cc1	-21.8%	22.1%	4.1%	-10.7	-6.2%[10 µM]	-3.5%
Oc1cc(Cl)ccc1Oc1ccc(Cl)cc1Cl	7.94µM*	x	7.1%	x	7.08µM*	1.4%
Cc1ccc(N=C=O)cc1N=C=O	-3.4%	x	11.2%	x	0.4%	-1.9%
